The whole screen tested about 2,100 compounds, of which about 1,700 (81%) were called active. So high a share suggests a set chosen from earlier hits. The list shows a part of the results. Entries with a potency or affinity are not part of this list. Records with an inconclusive call do not appear. How the calls were made is not given here.
Molecular target: Replicative DNA helicase DnaB (Mycobacterium tuberculosis (strain ATCC 25618 / H37Rv)) (UniProt P9WMR3)
Experiment: DnaB intein splicing inhibitors, dose response, biochemical, M. tuberculosis H37Rv, cell-free fluorescence (AID 449749)
Settings: series mostly up to 38 µM; activity change, negative = inhibition: at the top concentration

Replicative DNA helicase DnaB (Mycobacterium tuberculosis (strain ATCC 25618 / H37Rv)), sequence (P9WMR3 whole entry, looked up): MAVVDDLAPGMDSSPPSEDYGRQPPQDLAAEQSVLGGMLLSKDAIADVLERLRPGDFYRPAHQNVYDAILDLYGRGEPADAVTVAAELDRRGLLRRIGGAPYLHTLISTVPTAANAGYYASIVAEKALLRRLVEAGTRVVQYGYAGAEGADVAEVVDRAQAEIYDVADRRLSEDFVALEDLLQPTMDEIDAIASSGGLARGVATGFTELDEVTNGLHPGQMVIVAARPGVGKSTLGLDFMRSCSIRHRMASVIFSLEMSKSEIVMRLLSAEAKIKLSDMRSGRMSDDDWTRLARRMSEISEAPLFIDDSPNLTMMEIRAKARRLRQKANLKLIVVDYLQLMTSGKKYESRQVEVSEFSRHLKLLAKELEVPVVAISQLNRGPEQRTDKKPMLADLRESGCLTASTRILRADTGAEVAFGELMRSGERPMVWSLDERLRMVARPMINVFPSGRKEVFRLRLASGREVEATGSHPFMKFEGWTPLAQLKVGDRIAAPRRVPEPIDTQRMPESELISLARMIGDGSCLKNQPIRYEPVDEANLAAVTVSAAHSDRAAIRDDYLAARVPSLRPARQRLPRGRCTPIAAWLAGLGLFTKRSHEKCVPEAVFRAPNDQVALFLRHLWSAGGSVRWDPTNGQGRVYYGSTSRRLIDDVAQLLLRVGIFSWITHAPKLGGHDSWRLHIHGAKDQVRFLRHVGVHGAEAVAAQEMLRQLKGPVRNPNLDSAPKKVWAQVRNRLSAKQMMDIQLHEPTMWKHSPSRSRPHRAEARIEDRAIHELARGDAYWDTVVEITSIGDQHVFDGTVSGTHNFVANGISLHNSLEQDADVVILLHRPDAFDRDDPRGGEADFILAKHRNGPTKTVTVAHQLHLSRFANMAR

Row | Structure (SMILES) | activity change, negative = inhibition
1 | OCCNC(=S)Nc1ccc2nsnc2c1 | 170% (inactive)
2 | CCCCNC(=O)c1c(N)n(Cc2ccc3c(c2)OCO3)c2nc3ccccc3nc12 | 83.3% (inactive)
3 | Cc1ccsc1C=Nc1ccc(O)cc1 | 66% (inactive)
4 | C=CCn1c(N)c(C(=O)Nc2cccc(C)c2)c2nc3ccccc3nc21 | 458% (inactive)
5 | CN1/C(=C/C(=O)c2nc(S(C)(=O)=O)ncc2Cl)C(C)(C)c2ccccc21 | 112% (inactive)
6 | ONc1cccnc1-n1nc(C(F)(F)F)cc1C(F)(F)F | 205% (inactive)
7 | CCCCCn1c(N)c(C(=O)NCc2cccs2)c2nc3ccccc3nc21 | 438% (inactive)
8 | O=[N+]([O-])c1cncc([N+](=O)[O-])c1Nc1cccc(O)c1 | 106% (inactive)
9 | CCOc1ccc2c(c1)-c1c(ssc1=S)C(C)(C)N2 | 32.7% (inactive)

Source: PubChem BioAssay AID449749 (Broad Institute, 2010)
